Data on 23 compounds can be found in PubChem BioAssay (NCATS).

Assay [1] in a line: Confirmatory qHTS to identify inhibitors of SARS-CoV-2 cell entry (AID 1645844). Also: nearly all actives have a fitted effect of over 45% in size. In a few lines:
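HEK293-ACE2, overnight seeding; cpd 1 h, 37C/5% CO2; + SARS-CoV-2-S MLV PP (Wuhan-Hu-1, ΔC19); 48 h; Bright-Glo luminescence. Data normalised to S PP and bald PP wells.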

A short description of assay [2]: Cytotoxicity counterscreen for inhibitors of SARS-CoV-2 cell entry (AID 1645845). Also: nearly all actives have a fitted effect of over 50% in size. The conditions noted are these: outcome: dose series up to 57.1 µM unless noted. In a few lines:
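Counterscreen run in the same HEK293-ACE2 line as the pseudotyped-particle entry assay, without particles. Viability after 48 h at 37 C was read as ATP luminescence, scaled between cell-containing and cell-free wells.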
(In general: A counterscreen serves to expose hits that act by an unwanted route or on another target.)

Assay [3] can be described thus: Primary qHTS to identify inhibitors of SARS-CoV-2 cell entry (AID 1645846). Also: nearly all actives have a fitted effect of over 45% in size. The settings on record: SARS-CoV-2 pseudovirus cell entry assay, luminescence; activity change, negative = inhibition: at 57.1 µM (top of the series) unless noted. In a few lines: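 Luminescence readout (Bright-Glo luciferase) 48 h after pseudoparticle addition. HEK293-ACE2 cells, 1500/well; compound pre-incubation 1 h; Normalized to spike PP and bald PP.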
On the technique in general: In qHTS, concentration-response curves come from the screen itself.

Assay [4] is described as follows: VSVG counterscreen qHTS to identify inhibitors of SARS-CoV-2 cell entry (AID 1645847). Also: nearly all actives have a fitted effect of over 65% in size. As to activity change, negative = inhibition: % is scaled to controls: 0 for no effect and ±100 for the full control effect. In a few lines:
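HEK293-ACE2 cells (Expi293F stably expressing human ACE2) were pretreated with compound for 1 h at 37 °C, then infected with MLV-based VSV-G pseudotyped particles for 48 h. Luciferase luminescence was normalized to VSV-G PP and bald PP wells.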

For assay [5], the target named is Cytochrome P450 2D6 (Homo sapiens) (UniProt P10635). Briefly: Cytochrome P450 family 2 subfamily D member 6 (CYP2D6) small molecule antagonists: luciferase biochemical (cell-free) qHTS assay (AID 1645840; active = well fitted curve in the direction sought with a large enough effect in the repeat runs; an effect the other way counts as inactive or inconclusive; also: nearly all actives have a fitted effect of over 55% in size; as to activity change, negative = inhibition: % is scaled to controls: 0 for no effect and ±100 for the full control effect). In a few lines: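 P450-Glo CYP2D6 system: proluciferin substrate converted by enzyme to luciferin, read by luminescence proportional to activity. Enzyme-substrate mix with compound 10 min at room temperature, then NADPH regeneration 1 h before detection reagent.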

Assay [6] addresses Cytochrome P450 2C9 (Homo sapiens) (UniProt P11712). Briefly: Cytochrome P450 family 2 subfamily C member 9 (CYP2C9) small molecule antagonists: luciferase biochemical (cell-free) qHTS assay (AID 1645842; active = well fitted curve in the direction sought with a large enough effect in the repeat runs; an effect the other way counts as inactive or inconclusive; also: nearly all actives have a fitted effect of over 55% in size; as to activity change, negative = inhibition: % is scaled to controls: 0 for no effect and ±100 for the full control effect). In a few lines: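 P450-Glo CYP2C9 system: proluciferin substrate with enzyme in mix containing 0.4% BSA, 10 min at room temperature, then NADPH regeneration solution added and incubated 1 h at 37C. Detection reagent stopped reaction; luminescence read after 20 min as RLU.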

Records with an inconclusive call do not appear. The source made the active and inactive calls. Unless noted, calls follow the shape of the full dose curve.
Potency is read from the fitted curve at half-maximal effect.

Cytochrome P450 2C9 (Homo sapiens), sequence (P11712 whole entry, looked up): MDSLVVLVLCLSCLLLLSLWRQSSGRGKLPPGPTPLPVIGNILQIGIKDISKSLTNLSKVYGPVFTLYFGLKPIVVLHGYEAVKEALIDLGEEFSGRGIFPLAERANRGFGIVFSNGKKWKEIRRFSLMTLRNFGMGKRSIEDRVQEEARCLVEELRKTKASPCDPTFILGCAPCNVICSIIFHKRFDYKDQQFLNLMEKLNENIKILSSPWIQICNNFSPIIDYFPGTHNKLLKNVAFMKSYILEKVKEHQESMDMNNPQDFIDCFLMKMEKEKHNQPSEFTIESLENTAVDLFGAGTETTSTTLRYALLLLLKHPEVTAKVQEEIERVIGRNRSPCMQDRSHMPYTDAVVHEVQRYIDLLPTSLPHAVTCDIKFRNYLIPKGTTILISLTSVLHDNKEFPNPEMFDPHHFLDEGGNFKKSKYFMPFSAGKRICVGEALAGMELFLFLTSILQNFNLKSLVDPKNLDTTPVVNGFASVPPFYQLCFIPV
Cytochrome P450 2D6 (Homo sapiens), sequence (P10635 whole entry, looked up): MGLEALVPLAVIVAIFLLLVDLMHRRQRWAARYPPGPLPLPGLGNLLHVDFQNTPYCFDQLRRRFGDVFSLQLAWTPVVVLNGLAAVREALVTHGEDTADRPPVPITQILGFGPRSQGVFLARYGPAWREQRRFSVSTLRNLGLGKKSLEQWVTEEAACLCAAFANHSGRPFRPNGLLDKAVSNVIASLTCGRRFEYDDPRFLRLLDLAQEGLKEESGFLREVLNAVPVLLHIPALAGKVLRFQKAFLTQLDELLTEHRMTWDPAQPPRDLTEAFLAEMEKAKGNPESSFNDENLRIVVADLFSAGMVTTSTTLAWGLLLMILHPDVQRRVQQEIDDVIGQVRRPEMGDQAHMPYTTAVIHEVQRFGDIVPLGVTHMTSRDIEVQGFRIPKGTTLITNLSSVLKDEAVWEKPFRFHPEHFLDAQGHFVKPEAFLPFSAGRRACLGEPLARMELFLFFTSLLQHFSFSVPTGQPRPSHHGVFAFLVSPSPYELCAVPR

On to `Cc1cnc(Nc2ccc(F)cc2Cl)nc1-c1c[nH]c(C(=O)NC(CO)c2cccc(Cl)c2)c1` (stereo not drawn), for which the Potency in assay [1] is 3830 nM (active); in assay [3], 8910 nM (active); in assay [4] it was 1920 nM (active). Also, the Potency result in assay [2] was “inactive”.
Consider `CCN(CCCOc1ccc2c(Nc3cc(CC(=O)Nc4cccc(F)c4)[nH]n3)ncnc2c1)CCOP(=O)(O)O`, for which the results for the Potency in assay [1] and in assay [4] were 34.1 nM (active) and 76.4 nM (active), respectively. Also, the Potency entry in assay [2] is “inactive”. Also, the activity change, negative = inhibition in assay [3] is -62.3%.
On to `Cc1cc(/C=c2/sc3nc4ccccc4n3c2=O)c(C)n1-c1ccccc1`, for which the Potency in assay [1] is 34.1 nM (active); in assay [4] it was 68.1 nM (active). Moreover, in assay [2], the Potency result was “inactive”. The activity change, negative = inhibition in assay [3] is -93.9%.
In the case of `O=C(Nc1cccnc1)c1cc(-c2ccnc(F)c2)ccc1OCc1ccccc1`, the Potency result in assay [1], in assay [2] and in assay [4] was “inactive” each time. In addition, the activity change, negative = inhibition in assay [3] is -5.26%.
As to `CCN=C1Nc2ccc(Cl)cc2C(C)(c2ccccc2)O1` (stereo not drawn), the Potency in assay [5] was 10700 nM (active); in assay [6], 9520 nM (active).
For the compound `C=C1C[C@H]2C=Nc3cc(OCCCOc4cc5c(cc4OC)C(=O)N4CC(=C)C[C@H]4C=N5)c(OC)cc3C(=O)N2C1`, the Potency in assay [1] was 1.5 nM (active); in assay [4] it was 1.4 nM (active). Besides, the Potency entry in assay [2] is “inactive”. Further, the activity change, negative = inhibition in assay [3] is -62%.
Regarding `CC(C)n1c(=O)cc(N[C@@H](C)c2ccccc2)[nH]c1=O`, the Potency result in assay [1], in assay [2] and in assay [4] was “inactive” each time. In assay [3], the activity change, negative = inhibition was -96.7%.
As for `CCN(CC)N(O)N=O`, the Potency entry in assay [5] and in assay [6] was “inactive” in each case.
In the case of `O=c1c(-c2ccc(O)cc2)coc2c([C@@H]3O[C@H](CO)[C@@H](O)[C@H](O)[C@H]3O)c(O)ccc12`, the Potency result in assay [1] and in assay [2] was “inactive” each time. In addition, in assay [3], the activity change, negative = inhibition is -22.1%.
Take `CCc1cnn2c(NCc3ccc[n+]([O-])c3)cc(N3CCCC[C@H]3CCO)nc12`: the Potency was 54.1 nM (active) in assay [1] and 34.1 nM (active) in assay [4]. Besides, the Potency result in assay [2] was “inactive”. The activity change, negative = inhibition in assay [3] was -54%.
Turning to `CCc1nc(C(N)=O)c(Nc2ccc(N3CCC(N4CCN(C)CC4)CC3)c(OC)c2)nc1NC1CCOCC1`, the Potency was 3410 nM (active) in assay [1] and 10000 nM (active) in assay [3]. In addition, the Potency entry in assay [2] is “inactive”.
Consider `COc1ncc(Nc2ncc(C(C)N3CCN(S(C)(=O)=O)CC3)cc2-c2nc(C)nc(N)n2)cc1F` (stereo not drawn), for which the Potency in assay [1] was 1520 nM (active).
For `CC(C)c1cc(CNc2nc(Nc3cc(C4CC4)[nH]n3)cc(N3CCN(C)CC3)n2)on1`, the Potency in assay [1] is 215 nM (active); in assay [2] it was 12600 nM (active); in assay [3] it was 2510 nM (active); in assay [4] it was 541 nM (active).
As for `CN(C)[C@@H]1C(=O)C(C(N)=O)C(=O)[C@@]2(O)C(=O)C3C(=O)c4c(O)ccc(Cl)c4[C@@](C)(O)C3C[C@@H]12` (stereo partly drawn), the Potency result in assay [5] and in assay [6] was “inactive” in each case.
Take `Cc1ccccc1[C@@H](C(=O)NC1CCCCC1)N(C(=O)Cn1ccnc1C)c1cccc(F)c1`: in assay [6], the Potency result was “inactive”.
In the case of `CC/C(=C(/c1ccc(O)cc1)c1ccc(OCCNC)cc1)c1ccccc1`, the Potency in assay [1] is 17100 nM (active); in assay [4], 24100 nM (active). Besides, the Potency result in assay [2] was “inactive”. The activity change, negative = inhibition in assay [3] is -36.5%.
On to `O=c1c(-n2ccnn2)c[nH]n1-c1cc(N2CCOCC2)ncn1`, for which the Potency is 4820 nM (active) in assay [1] and 21500 nM (active) in assay [4].
As for `COc1ccc(N(C)c2nc(C)nc3ccccc23)cc1`, the Potency is 6810 nM (active) in assay [1] and 4820 nM (active) in assay [4]. The activity change, negative = inhibition in assay [3] was -80.5%.
Turning to `CC[C@]1(O)CC2CN(CCc3c([nH]c4ccccc34)[C@@](C(=O)OC)(c3cc4c(cc3OC)N(C)[C@H]3[C@@](O)(C(=O)OC)[C@H](OC(C)=O)[C@]5(CC)C=CCN6CC[C@]43[C@@H]65)C2)C1` (stereo partly drawn), the Potency is 4.3 nM (active) in assay [1] and 38.3 nM (active) in assay [4].
As for `CS(=O)(=O)N1CCC(NC(=O)c2[nH]ncc2NC(=O)c2c(Cl)cccc2Cl)CC1`, the Potency in assay [1] was 34.1 nM (active); in assay [4], 96.1 nM (active). Also, in assay [3], the activity change, negative = inhibition is -94.8%.
For `O=C1NC(=O)C(c2cnc3ccccn23)=C1c1cn2c3c(cc(F)cc13)CN(C(=O)N1CCCCC1)CC2`, the results for the Potency in assay [1] and in assay [4] were 2150 nM (active) and 152 nM (active), respectively.
With `C[C@@]1(c2ncncc2F)NC(=O)c2cc(-c3cn[nH]c3)ccc21`, the Potency is 3040 nM (active) in assay [1] and 4820 nM (active) in assay [4]. In addition, the Potency entry in assay [2] was “inactive”.
For the compound `Nc1ccn([C@@H]2C(F)=C(CO)[C@@H](O)[C@H]2O)c(=O)n1`, the results for the Potency in assay [1] and in assay [4] were 1520 nM (active) and 3040 nM (active), respectively. Also, in assay [2], the Potency result was “inactive”.
